# Data taken from PubChem BioAssay (NCI).
# About 83,000 compounds went through this panel and 20% of them were active in at least one assay; those are over-represented in the sample as a whole.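 Method: cells in 96-well plates; compound added at one concentration; 48 h incubation; percent growth measured; values under 10 scored active.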 Values without a mark were called inactive. Active and inactive are the calls of the source.
# How the values were obtained:
# Assay in all cases: NCI-60 one-dose screen, 48 h (100 = growth as untreated, 0 = no growth, -100 = all killed)
# Conditions in all cases: 10 µM unless noted
# SR leukemia = system: SR leukemia
# RPMI-8226 leukemia = system: RPMI-8226 leukemia
# OVCAR-8 ovarian = system: OVCAR-8 ovarian
# OVCAR-5 ovarian = system: OVCAR-5 ovarian
# OVCAR-4 ovarian = system: OVCAR-4 ovarian
# SK-OV-3 ovarian = system: SK-OV-3 ovarian
# IGROV1 ovarian = system: IGROV1 ovarian
# OVCAR-3 ovarian = system: OVCAR-3 ovarian
# HS 578T breast = system: HS 578T breast
# NCI/ADR-RES ovarian = system: NCI/ADR-RES ovarian
# T-47D breast = system: T-47D breast
# BT-549 breast = system: BT-549 breast
# MDA-MB-435 melanoma = system: MDA-MB-435 melanoma
# SW-620 colon = system: SW-620 colon
# MCF7 breast = system: MCF7 breast
# HCT-116 colon = system: HCT-116 colon
# HCC-2998 colon = system: HCC-2998 colon
# KM12 colon = system: KM12 colon
SMILES,growth (SR leukemia),growth (RPMI-8226 leukemia),growth (OVCAR-8 ovarian),growth (OVCAR-5 ovarian),growth (OVCAR-4 ovarian),growth (SK-OV-3 ovarian),growth (IGROV1 ovarian),growth (OVCAR-3 ovarian),growth (HS 578T breast),growth (NCI/ADR-RES ovarian),growth (T-47D breast),growth (BT-549 breast),growth (MDA-MB-435 melanoma),growth (SW-620 colon),growth (MCF7 breast),growth (HCT-116 colon),growth (HCC-2998 colon),growth (KM12 colon)
COC(=O)[C@H](C)NC(=O)c1ccc(NC(=O)c2[nH]c(C)c(Cl)c2Cl)c(OCCN)c1,67.2%,96.9%,96.2%,106%,113%,106%,104%,108%,101%,107%,99.6%,97%,104%,102%,81.5%,106%,95.4%,92.5%
C=C(c1ccc(OC)c(/C=C/C(=O)c2cc(OC)c(OC)c(OC)c2)c1)c1cc(OC)c(OC)c(OC)c1,9.47% (active),10.1%,6.59% (active),-51.3% (active),40%,38.6%,15.2%,-39.8% (active),96.5%,-7.33% (active),17.2%,1.8% (active),-28.1% (active),-12.4% (active),8.83% (active),-62.4% (active),11.4%,-4.59% (active)
CCCCCCCCCCCCCCCCCCOc1ccccc1CC(=O)OCC[N+]1(C)CCCCC1,10%,-10.2% (active),21.9%,54.8%,32%,96.6%,-32.1% (active),61.7%,62.3%,92.3%,66.9%,58%,57%,68.3%,51.1%,30.2%,40.3%,86.5%
COc1ccc2c(c1)c(-c1nc(-c3cn(C)c4ccncc34)cs1)cn2C,-26.1% (active),-48% (active),-3.91% (active),-16.7% (active),-3.39% (active),119%,-2.51% (active),-77.6% (active),104%,10.2%,95.7%,91.2%,-90% (active),-77.5% (active),-55.7% (active),-88.6% (active),-54.1% (active),-53.1% (active)
CCOC(=O)c1ccc2c(c1)[n+](=O)c(C(C)=O)c(C(F)(F)F)n2[O-],-59.2% (active),8.56% (active),-42.6% (active),-1.19% (active),-5.96% (active),24.8%,-81.1% (active),-84.7% (active),-23.9% (active),6.85% (active),-26.1% (active),-44.9% (active),2.85% (active),-0.801% (active),-6.41% (active),-38.9% (active),-17.1% (active),-85.5% (active)
CC1(C)CC[C@]2(CO)CC[C@]3(C)C(=CC[C@@H]4[C@@]5(C)CCNCC(C)(C)[C@@H]5CC[C@]43C)[C@@H]2C1,-24.3% (active),-26.1% (active),87.4%,81.8%,81%,95.4%,95%,89.5%,96.7%,91.9%,56.3%,90.1%,41.6%,21%,38.6%,55.5%,-60.8% (active),34.7%
NCCCCCNc1noc(Cc2c[nH]c3cc(Br)ccc23)n1,10.5%,4.37% (active),28.4%,58.1%,46.8%,-1.93% (active),34.5%,-50.2% (active),19.8%,-13.6% (active),25.9%,44.9%,-37% (active),18.6%,21.8%,23%,64%,23.9%
COc1ccc(C2CC(=O)Oc3c(OC)c4c(c(OC)c32)OCO4)cc1 (stereo unspecified),61.8%,89.4%,98.2%,92.2%,106%,92%,92.7%,109%,93.7%,92.4%,103%,87.6%,56.8%,89.7%,92.7%,96.9%,97%,88.1%
COc1nc2ccccc2cc1/C=[N+](\[O-])c1ccccc1,21.5%,14.2%,37.3%,97.4%,74.3%,87.3%,86.7%,86.2%,81.5%,44.9%,58.9%,86.7%,42.2%,28.4%,28.6%,10.2%,105%,84%
Cc1cc2nc(C(Cl)Cl)nc(-c3ccccc3)n2n1,20.6%,63%,49.6%,78.8%,33.2%,60.6%,71.4%,36.9%,52.6%,48.6%,61.7%,86.8%,68.9%,29.6%,41.5%,41.1%,28.5%,18.2%
O=C(Cn1cc(CSc2nc3ccccc3o2)nn1)Nc1ccc([N+](=O)[O-])cc1,101%,97.3%,107%,100%,96.9%,76.6%,91.6%,103%,95.3%,97.4%,87.9%,96.7%,99.1%,102%,96.8%,97.6%,110%,94.8%
O=C(OCc1ccc2c(Br)cc(Br)c(O)c2n1)N1CCN(C(=O)c2cc3ccccc3[nH]2)CC1,31.3%,34.3%,25.5%,54.3%,26%,40.1%,31.5%,31.3%,48.2%,7.07% (active),27.9%,56%,43.9%,25.3%,29.5%,22.4%,53.1%,29.5%
O=C1OCC2=C1C(c1cccc(F)c1)c1cc3c(cc1N2CCO)CCC3 (stereo unspecified),12.3%,23.3%,13.5%,36.2%,48.8%,32.8%,23.5%,-24.9% (active),41.2%,13.3%,52.6%,39.5%,-36.9% (active),26.3%,19.7%,10.5%,7.85% (active),13.4%
C=C1/C(=C\C=C2/CCC[C@]3(C)[C@@H]([C@H](C)CCCC(C)(C)O)CC[C@@H]23)C[C@@H](OC(=O)CBr)C[C@@H]1O,-47.3% (active),-50.7% (active),57.3%,84.1%,62.7%,108%,-65.5% (active),-20.1% (active),66.6%,81.2%,81.7%,-58.1% (active),90.4%,70.7%,34.9%,80.9%,107%,57.9%
CS(=O)(=O)c1cccc(Nc2ncc3cc(-c4ccccc4Cl)ccc3n2)c1,0.145% (active),1.72% (active),11.3%,32.2%,39%,-2.26% (active),4.09% (active),22.1%,3.45% (active),-1.15% (active),11.1%,10.3%,-28.3% (active),15.7%,21.4%,-5.46% (active),33.3%,21.5%
CS(=O)(=O)c1ccc(/C(=N/NC(N)=S)c2ccc(F)cc2)cc1,103%,99.5%,103%,104%,104%,112%,101%,108%,102%,102%,88.2%,102%,102%,101%,89.9%,95.7%,104%,101%
O=C(CSc1nnc(-c2ccc(Cl)c(Cl)c2)n1-c1ccccc1)Nc1ccc(C(=O)/C=C/c2ccc(Cl)cc2)cc1,76.6%,-11.4% (active),87.9%,96.8%,94.4%,87.9%,89.2%,95.5%,90.7%,95.3%,81.8%,77.5%,94.3%,94.4%,68.1%,6.82% (active),110%,99.3%
